HT1080 IDH1KD tx: kills HT-1080 cells with IDH1 knockdown. HT-1080 IDH1 knockdown viability, ATP luminescence, 48 h. Potency, µM (titrated, usually from 46.1 µM), without a hit: at the top dose activity, negative = toxicity, hits mostly cytotoxic. hit rate 2% among 360,000;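 further: potency means the concentration at half of the fitted maximal effect; 0% = DMSO wells and -100% = cell-free medium wells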
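After a 2 h attachment period, IDH1KD HT-1080 cells took pin-transferred compound for 48 h at 37 °C; ATP-based luminescence after 10 min room-temperature reagent incubation reported viability.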
DT40 TDP1 no CPT: qHTS for Inhibitors of human tyrosyl-DNA phosphodiesterase 1 (TDP1): qHTS in cells in absence of CPT | Potency, µM (top dose mostly 46.2 µM), for the others: top-dose activity change, negative = growth inhibition, usual class: inhibitors | AID 686978, 2013 | hit rate 15% among 420,000 | DT40 Tdp1-/- hTDP1 cells, no CPT, ATP luminescence, 48 h; further: potency means the concentration at half of the fitted maximal effect; nearly all actives have a fitted effect of over 55% in size
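Luminescent ATP content (CellTiter-Glo) served as the growth readout. Knockout chicken DT40 cells expressing human TDP1 were exposed to compounds without camptothecin for a minimum 48 hr at 37 °C.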
IL-1B inflam inh: inhibitors of inflammasome signaling (IL-1 beta secretion); THP-1 LPS/ATP IL-1B secretion, AlphaLISA, 16 h; stronger effect = lower value; activity change, % at 57.5 µM; hit rate 4.7% among 360,000; AID 743279; in the data active means activity change below about -50%; inconclusive means mostly about -30% to -49%
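Secreted IL-1B measured by AlphaLISA bead assay after 16 h compound exposure of THP-1 cells; compounds (final up to 57.5 uM) added 1 h before LPS (250 ng/mL) and ATP (1.25 mM) stimulation; lower signal means less secretion.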
TDP1 cell CPT: DT40-hTDP1 cell growth loss with CPT | chicken DT40 Tdp1-/-;hTDP1 cells + 20 nM CPT, ATP luminescence, 48 h | Potency, µM (series often up to 46.2 µM), for inactives: top-dose activity change, negative = growth inhibition, usual class: inhibitors | hit rate 12% among 420,000; further: potency means the concentration at half of the fitted maximal effect; nearly all actives have a fitted effect of over 55% in size
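Chicken DT40 Tdp1-/- cells stably complemented with human TDP1 were seeded at 400 cells/well in medium containing 20 nM camptothecin, exposed to pin-transferred compounds, and grown at 37 °C for at least 48 hr. Viability was read as ATP luminescence.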
ELG1 DNA repair: inhibitors of ELG1-dependent DNA repair in HEK293T cells. HEK293T ELG1-luciferase reporter, luminescence, 16 h; DNA damage induced by 5-fluorouridine. Potency, µM (series often up to 46.1 µM), for inactives: at the highest dose activity change, negative = inhibition, hits mostly inhibitors. hit rate 2.3% among 330,000; further: potency means the concentration at half of the fitted maximal effect; nearly all actives have a fitted effect of over 55% in size
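Overnight (16 hr) co-exposure of 2,000 cells/well to 5-fluorouridine and compound at 37 °C preceded detection. Luciferase was quantified via ONE-Glo luminescence; loss of signal denotes inhibition.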
HT1080-NT tox: kills 2HG-producing HT-1080-NT fibrosarcoma cells; HT-1080-NT fibrosarcoma viability, CellTiter-Glo ATP luminescence, 48 h; Potency, µM (series often up to 46.1 µM), for inactives: top-dose activity, negative = less viability, usual class: cytotoxic; hit rate 1.6% among 360,000; AID 686970;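 further: NT is the 2HG producing partner of a matched IDH1 knockdown line; potency means the concentration at half of the fitted maximal effect; 0% = DMSO-treated cells and -100% = media-only wells without cells; nearly all actives have a fitted effect of over 55% in size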
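Read-out is CellTiter-Glo luminescence after 10 minutes at room temperature, following 48 hours' compound treatment of HT-1080-NT cells (750 cells/well, RPMI, 5% FBS, 37 degrees C).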
The depositor's hits bear a star; [ ] = remark or other dose. Rows were chosen to be rich in hits. Some 19% of all compounds tested hit in one or more screens of this group. Unless noted, the call rests on the fitted dose curve; in most records, active means well fitted curve in the direction sought with a large enough effect; inconclusive means small, poorly fitted or top-dose-only effect, or another doubt; inactive means no such curve, though single readings can be large; an effect the other way counts as inactive or inconclusive. Unless noted, on the % scale 0 is the no-effect control and ±100 the full control effect.

COc1cccc(NC(=O)CSc2nnc3c(n2)[nH]c2ccc(C)cc23)c1 was read as HT1080 IDH1KD tx 12.2%, DT40 TDP1 no CPT -13.8%, IL-1B inflam inh -6.8, TDP1 cell CPT -4.3%, ELG1 DNA repair -2.2% and HT1080-NT tox 3.2%.
Nc1ccc(-c2cnc[nH]2)cc1[N+](=O)[O-] was read as HT1080 IDH1KD tx -3.2%, DT40 TDP1 no CPT -19.0%, IL-1B inflam inh -7.9, TDP1 cell CPT 13.5%, ELG1 DNA repair inconclusive and HT1080-NT tox -3.9%.
`CCOc1ccc(-c2cccc(NS(=O)(=O)c3ccc(C)s3)c2)nn1` gave DT40 TDP1 no CPT inconclusive and TDP1 cell CPT 23.1µM*.
CCN(c1ccccc1)S(=O)(=O)c1ccc(OC)c(NC(=O)c2ccc(=O)[nH]c2)c1 was read as HT1080 IDH1KD tx -4.4%, DT40 TDP1 no CPT -22.4%, IL-1B inflam inh 7.3, TDP1 cell CPT 27.2%, ELG1 DNA repair 13.7% and HT1080-NT tox -3.3%.
Screening Cc1ccc(C)c(CSc2nc3c([nH]c4ccccc43)c(=O)n2C)c1 returned DT40 TDP1 no CPT 3.26µM* and TDP1 cell CPT 6.51µM*.
COc1ccc(-c2sc3ccc(OC)cc3c2C#Cc2cncn2C)cc1 was read as HT1080 IDH1KD tx inconclusive, DT40 TDP1 no CPT inconclusive, IL-1B inflam inh inconclusive, TDP1 cell CPT inconclusive, ELG1 DNA repair 5.8µM* and HT1080-NT tox inconclusive.
CCCCOc1ccc(C(=O)N2CCN(c3ccc(N4CCOCC4)nn3)CC2)cc1 was read as HT1080 IDH1KD tx -10.5%, DT40 TDP1 no CPT inconclusive, IL-1B inflam inh -8.6, TDP1 cell CPT 23.1µM*, ELG1 DNA repair inconclusive and HT1080-NT tox -5.3%.
`CCOC(=O)[C@]12CCC=C1N(Cc1ccc(Cl)cc1Cl)C(=O)[C@H](CC(=O)N1CCC(c3ccccc3)CC1)C2` gave HT1080 IDH1KD tx 10.7%, DT40 TDP1 no CPT 18.4µM*, IL-1B inflam inh -6.9, TDP1 cell CPT inconclusive and HT1080-NT tox 1.9%.
`CCCOc1ccc(CNC(=O)c2oc3ccc4c(c3c2C)C(=O)CC(C)(CC)O4)cc1` (stereo unspecified) gave DT40 TDP1 no CPT 16.4µM* and TDP1 cell CPT 16.4µM*.
CC(C)c1cc2c(c(O)c1O)[C@@]13CCCC(C)(C)C1CC2OC3=O (stereo partly specified) was read as HT1080 IDH1KD tx inconclusive, DT40 TDP1 no CPT 8.2µM*, IL-1B inflam inh -11.9, TDP1 cell CPT 5.17µM*, ELG1 DNA repair 9.6% and HT1080-NT tox -29.5%.
Screening CCOC(=O)C1=C(C)N=c2s/c(=C/c3cccc([N+](=O)[O-])c3O)c(=O)n2C1c1ccc(OC)cc1OC (stereo unspecified) returned HT1080 IDH1KD tx 0.7%, DT40 TDP1 no CPT inconclusive, IL-1B inflam inh 20.5, TDP1 cell CPT inconclusive, ELG1 DNA repair -4.2% and HT1080-NT tox -0.4%.
Screening CCC1(c2ccccc2)NC(=O)N(CC(=O)Nc2ccc(Cl)c(S(=O)(=O)N3CCCCC3)c2)C1=O (stereo unspecified) returned HT1080 IDH1KD tx inconclusive, DT40 TDP1 no CPT inconclusive, IL-1B inflam inh -9.0, TDP1 cell CPT inconclusive, ELG1 DNA repair inconclusive and HT1080-NT tox -22.4%.
Screening Cc1ccc([C@H]2C[C@@H](O)[C@H](n3cc(C4CC4)nn3)CN2C(=O)c2cccs2)cc1 returned HT1080 IDH1KD tx -0.4%, DT40 TDP1 no CPT 20.6µM*, IL-1B inflam inh -2.0, TDP1 cell CPT inconclusive and HT1080-NT tox -5.4%.
For C[C@H]1COc2cccc(N3CCC[C@H]3CO)c2S(=O)(=O)N1 the results were HT1080 IDH1KD tx inconclusive, DT40 TDP1 no CPT -13.4%, IL-1B inflam inh 0.0, TDP1 cell CPT -2.4% and HT1080-NT tox 20.0%.
Screening O=C(Nc1ccc(S(=O)(=O)Nc2ncccn2)cc1)c1cc(=O)c2ccccc2o1 returned DT40 TDP1 no CPT -14.2% and TDP1 cell CPT -3.6%.
Screening COc1ccc(Cl)cc1NC(=O)CN(C)C(=O)c1ccc(COc2ccccc2)cc1 returned HT1080 IDH1KD tx -9.7%, DT40 TDP1 no CPT inconclusive, IL-1B inflam inh inconclusive, TDP1 cell CPT inconclusive, ELG1 DNA repair 0.0% and HT1080-NT tox -1.4%.
For CCNC(=O)/C(C#N)=C/c1c(N2CCN(c3ccc(OC)cc3)CC2)nc2c(C)cccn2c1=O the results were HT1080 IDH1KD tx -4.3%, DT40 TDP1 no CPT 20.6µM*, IL-1B inflam inh -61.6*, TDP1 cell CPT inconclusive, ELG1 DNA repair 23.1µM* and HT1080-NT tox -19.4%.
`COc1ccc(-c2cc(=Nc3c(C)n(C)n(-c4ccccc4)c3=O)c3ccccc3o2)cc1` gave HT1080 IDH1KD tx -20.9%, DT40 TDP1 no CPT 20.6µM*, IL-1B inflam inh -29.2, TDP1 cell CPT inconclusive, ELG1 DNA repair inconclusive and HT1080-NT tox -6.3%.
Screening c1ccc(-n2cnc3ccccc32)cc1 returned HT1080 IDH1KD tx 0.4%, DT40 TDP1 no CPT inconclusive, IL-1B inflam inh -15.1, TDP1 cell CPT inconclusive, ELG1 DNA repair inconclusive and HT1080-NT tox -22.4%.
`Cc1cc(-c2ccc(Cl)cc2)c(C#N)c(N)n1` gave HT1080 IDH1KD tx -4.3%, DT40 TDP1 no CPT -6.8%, IL-1B inflam inh 13.6, TDP1 cell CPT 5.3%, ELG1 DNA repair 13.9% and HT1080-NT tox -15.5%.
Screening COc1ccc(CNC(=O)c2sc3nc[nH]c(=O)c3c2C)cc1 returned DT40 TDP1 no CPT -15.4% and TDP1 cell CPT 2.3%.
`CCC(=O)NNC(=O)CCC(=O)Nc1cccc(Cl)c1C` gave HT1080 IDH1KD tx 9.2%, DT40 TDP1 no CPT -1.4%, IL-1B inflam inh 4.8, TDP1 cell CPT 7.6%, ELG1 DNA repair 6.3% and HT1080-NT tox 14.0%.
Cc1ccc(S(=O)(=O)N2CCOCC2)cc1NS(=O)(=O)c1ccc(F)c(F)c1 was read as HT1080 IDH1KD tx -0.6%, DT40 TDP1 no CPT -12.8%, IL-1B inflam inh 51.3, TDP1 cell CPT -13.9%, ELG1 DNA repair -6.4% and HT1080-NT tox -0.1%[9.24 µM].
Screening Clc1ccc(-c2ccc(CNCCSc3nnnn3-c3ccccc3)o2)cc1 returned DT40 TDP1 no CPT -25.2% and TDP1 cell CPT inconclusive.
For CC1Sc2ccc(C(=O)N(CCc3ccccc3)Cc3ccccc3)cc2NC1=O (stereo unspecified) the results were HT1080 IDH1KD tx inconclusive, DT40 TDP1 no CPT inconclusive, IL-1B inflam inh -25.2, TDP1 cell CPT 20.6µM* and HT1080-NT tox -29.3%.
For Cc1ccccc1NC(=O)Cn1c(=O)oc2cc(Br)ccc21 the results were DT40 TDP1 no CPT 13µM* and TDP1 cell CPT inconclusive.

Compound activity as filed in PubChem.
